Records with an inconclusive call do not appear. Entries that show only a call come without a potency. The source made the active and inactive calls. Calls come from the whole dose curve; as a rule, active = well fitted inhibition curve with a large enough effect; inconclusive = small, poorly fitted or top-dose-only effect; inactive = no such curve, though single readings can be large or run the other way.
Each molecule was assayed on Zika virus NS2B-NS3 protease (linked construct) (assay: Primary screen NINDS Rhodamine qHTS for Zika virus inhibitors (AID 1347160; note: nearly all actives have a fitted effect of over 55% in size)). Conditions: purified NS2B-NS3 protease, Rhodamine110 substrate fluorescence; series mostly up to 33.1 µM.
Procedure, shortened: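 Purified NS2B-NS3 protease with the NS2B hydrophilic domain joined by a flexible linker (25 nM) in 10 mM Tris-HCl pH 8.0, 0.01% Tween 20, preincubated 15 min at RT with compound; Rhodamine110 peptide substrate 1.5 µM; fluorescence change over 15 min; 4-parameter Hill fit.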
`CCC(C)/C=C(C)/C=C/C1=CC2=C(Cl)C(=O)C(C)(OC(C)=O)C(=O)C2=CN1C(CCCN=C(N)N)C(=O)O` (configuration not stated) was tested, and the Potency was “inactive”. `COc1ccc(-n2c(=O)[nH]c3cc(C(=O)NCc4ccc(Cl)cc4)sc3c2=O)nc1OC` was tested, and the Potency was “inactive”. In the case of `C/C=C/C=C/C1=C2C(=O)C3(C)C4C(C(=O)CC(O)/C=C/C)=C(O1)C1(C)C2C2(C)OC1(O)C4(C)OC23O` (configuration not stated), the Potency is reported as “inactive”. With `CC(C)(O)C1CC=C(C(=O)OC[C@H]2O[C@@H](OC(=O)C3=CCC(C(C)(C)O)CC3)[C@H](O)[C@@H](O)[C@@H]2O)CC1` (some centres not stated) the Potency was “inactive”. In the case of `COC1OC(=O)C2=C1C1(C)CCCC(C)(C)C1CC2O` (configuration not stated), the Potency is reported as “inactive”. For `CC1=C(CC/C(C)=C/C(=O)O)[C@@]2(C)CCCC(C)(C)C2CC1=O` (some centres not stated), the Potency was “inactive”. With `CC(O)/C=C/C1(O)C(C)C(O)C(O[C@@H]2O[C@H](CO)[C@@H](O)[C@H](O)[C@H]2O)CC1(C)C` (some centres not stated) the Potency was “inactive”.

Source: PubChem BioAssay (NCATS)
